Measured values published in paper PMC8384837, “Expanding the binding specificity for RNA recognition by a PUF domain”.

Each sequence was assayed against PUM1 PUF domain R5-LQR (Homo sapiens, UniProt Q14671 828-1176, C1007L;R1008Q;Q1011R) (assay: yeast three-hybrid, YBZ-1, SC-Leu-His + 0.5 mM 3-AT, 4 days). Conditions: tags: N-Gal4 AD-HA kept; label: inside an RPR1-promoter hybrid RNA with tandem MS2 sites; ssRNA.
Method in brief: (§1)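 The interaction score is the log change in how often each variant appears, from input to selection. Frequencies came from PCR-amplified, Illumina-sequenced repeat regions of Pumilio-1 PUF domain libraries grown in strain YBZ-1 (LexA–MS2 coat fusion, HIS3 reporter) alongside matching RNA elements. Input plates were SC-Leu and selection plates were SC-Leu-His + 0.5 mM 3-AT, each for four days, and the log2 calculation used a pseudocount of 1 where a variant was absent.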

PUM1 PUF domain R5-LQR, sequence (Q14671 828-1176 C1007L/R1008Q/Q1011R): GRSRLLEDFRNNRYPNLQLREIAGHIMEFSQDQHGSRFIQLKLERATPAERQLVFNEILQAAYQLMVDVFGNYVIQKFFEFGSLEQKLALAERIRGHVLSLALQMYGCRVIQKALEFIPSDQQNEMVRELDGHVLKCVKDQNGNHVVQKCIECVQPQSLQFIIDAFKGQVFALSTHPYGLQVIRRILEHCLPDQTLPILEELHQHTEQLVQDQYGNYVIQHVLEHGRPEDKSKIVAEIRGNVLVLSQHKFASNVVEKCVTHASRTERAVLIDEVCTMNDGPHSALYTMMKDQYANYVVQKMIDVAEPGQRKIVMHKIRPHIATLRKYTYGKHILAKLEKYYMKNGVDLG

For “GGCUAGAACUAGUGGAUCCCCCGGCGCCCGGCGGCUCGAGCCCGGGUAAGUGUAAAUAGUCUGCAUGCCGCCGGGCGCCAUGCCUGCAGGUCGACUCUAGAAAACAUG”, which binding signal is on record?
The binding signal was 1.81 log2 enrichment (interaction score).

“GGCUAGAACUAGUGGAUCCCCCGGCGCCCGGCGGCUCGAGCCCGGGUAAGUGUCAAUAGUCUGCAUGCCGCCGGGCGCCAUGCCUGCAGGUCGACUCUAGAAAACAUG” was tested. Which binding signal did it give?
Its binding signal is 3.47 log2 enrichment (interaction score).

How did the binding signal turn out when “GGCUAGAACUAGUGGAUCCCCCGGCGCCCGGCGGCUCGAGCCCGGGUAAGUGUUAAUAGUCUGCAUGCCGCCGGGCGCCAUGCCUGCAGGUCGACUCUAGAAAACAUG” was run?
Its binding signal is 2.83 log2 enrichment (interaction score).

The sequences below were run against PUM1 PUF domain R5-ERV (Homo sapiens, UniProt Q14671 828-1176, C1007E;Q1011V) in the same assay as above. Conditions: tags: N-Gal4 AD-HA kept; label: inside an RPR1-promoter hybrid RNA with tandem MS2 sites; ssRNA.
PUM1 PUF domain R5-ERV, sequence (Q14671 828-1176 C1007E/Q1011V): as the sequence (Q14671 828-1176 C1007L/R1008Q/Q1011R) above, with L180E, Q181R, R184V counted along it
Method in brief: as §1

“GGCUAGAACUAGUGGAUCCCCCGGCGCCCGGCGGCUCGAGCCCGGGUAAGUGUAAAUAGUCUGCAUGCCGCCGGGCGCCAUGCCUGCAGGUCGACUCUAGAAAACAUG” was tested. Which binding signal did it give?
Its binding signal is 5.11 log2 enrichment (interaction score).

Which binding signal does the source give for “GGCUAGAACUAGUGGAUCCCCCGGCGCCCGGCGGCUCGAGCCCGGGUAAGUGUCAAUAGUCUGCAUGCCGCCGGGCGCCAUGCCUGCAGGUCGACUCUAGAAAACAUG” here?
Its binding signal is 2.93 log2 enrichment (interaction score).

With “GGCUAGAACUAGUGGAUCCCCCGGCGCCCGGCGGCUCGAGCCCGGGUAAGUGUGAAUAGUCUGCAUGCCGCCGGGCGCCAUGCCUGCAGGUCGACUCUAGAAAACAUG” as the sequence, how does the binding signal read?
Its binding signal is 3.34 log2 enrichment (interaction score).

Each sequence was assayed against PUM1 PUF domain R3-RCG (Homo sapiens, UniProt Q14671 828-1176, C935R;R936C;Q939G) in the same assay as above. Conditions: tags: N-Gal4 AD-HA kept; label: inside an RPR1-promoter hybrid RNA with tandem MS2 sites; ssRNA.
PUM1 PUF domain R3-RCG, sequence (Q14671 828-1176 C935R/R936C/Q939G): as the sequence (Q14671 828-1176 C1007L/R1008Q/Q1011R) above, with C108R, R109C, Q112G, L180C, Q181R, R184Q counted along it
Method in brief: as §1

Which binding signal does the source give for “GGCUAGAACUAGUGGAUCCCCCGGCGCCCGGCGGCUCGAGCCCGGGUAAGUGUAAAUAGUCUGCAUGCCGCCGGGCGCCAUGCCUGCAGGUCGACUCUAGAAAACAUG” here?
Its binding signal is 0.63 log2 enrichment (interaction score).

How did the binding signal turn out when “GGCUAGAACUAGUGGAUCCCCCGGCGCCCGGCGGCUCGAGCCCGGGUAAGUGUAAGUAGUCUGCAUGCCGCCGGGCGCCAUGCCUGCAGGUCGACUCUAGAAAACAUG” was run?
Its binding signal is 2.96 log2 enrichment (interaction score).

“GGCUAGAACUAGUGGAUCCCCCGGCGCCCGGCGGCUCGAGCCCGGGUAAGUGUAAUUAGUCUGCAUGCCGCCGGGCGCCAUGCCUGCAGGUCGACUCUAGAAAACAUG” was tested. Which binding signal did it give?
The binding signal was 3.58 log2 enrichment (interaction score).
